This note sets out measurements from PubChem BioAssay (NCATS).

Each structure is given as a SMILES string. Inconclusive results are not listed. Active and inactive are the calls of the source. Calls follow the shape of the dose curve; as a rule, active = well fitted curve in the direction sought with a large enough effect; inconclusive = small, poorly fitted or top-dose-only effect, or another doubt; inactive = no such curve, though single readings can be large; an effect the other way counts as inactive or inconclusive.

The nature of assay [1]: qHTS of pediatric cancer cell lines to identify multiple opportunities for drug repurposing: Primary screen for OHS-50 cells (AID 1347103). Also: nearly all actives have a fitted effect of over 40% in size. Also: potency is read from the fitted curve at half-maximal effect. An outline of the steps: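 Cells (500-1,000/well) rested 5 h, then received compounds for 48 h; metabolically active cells were measured by CellTiter-Glo luminescence. Final concentrations spanned up to 46 µM (MIPE, 11-point) or 0.59 nM-46 µM (NPC, 8-point) in primary screens, 11-point in follow-ups.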

Assay [2] can be described thus: qHTS of pediatric cancer cell lines to identify multiple opportunities for drug repurposing: Primary screen for RD cells (AID 1347104). Also: nearly all actives have a fitted effect of over 55% in size. An outline of the steps:
(§1)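 Phenotypic viability qHTS, 48 h compound exposure, CellTiter-Glo luminescence read-out; multi-concentration dosing so that potency and efficacy derive directly from the primary screen's curves.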

The nature of assay [3]: qHTS of pediatric cancer cell lines to identify multiple opportunities for drug repurposing: Primary screen for MG 63 (6-TG R) cells (AID 1347105). Also: nearly all actives have a fitted effect of over 50% in size. Summed up: as §1
Assay [4] can be described thus: qHTS of pediatric cancer cell lines to identify multiple opportunities for drug repurposing: Primary screen for control Hh wild type fibroblast cells (AID 1347106).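 Also: series mostly up to about 46 µM; a drop in luminescence marks cytotoxicity and a rise apparent proliferation; nearly all actives have a fitted effect of over 55% in size.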 An outline of the steps: (§2)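 Cells (500-1,000/well) in growth media were settled 5 h at 37 degrees C, then given compounds for 48 h. Viability was read as CellTiter-Glo luminescence. Primary runs used MIPE at 11 points (0.78 nM-46 µM) and NPC at 8 points (0.59 nM-46 µM); follow-ups used 11 points.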

Assay [5] is described as follows: qHTS of pediatric cancer cell lines to identify multiple opportunities for drug repurposing: Primary screen for Rh30 cells (AID 1347107). Also: series mostly up to about 46 µM; nearly all actives have a fitted effect of over 75% in size. Summed up:
as §2

Assay [6] in a line: qHTS of pediatric cancer cell lines to identify multiple opportunities for drug repurposing: Primary screen for Rh41 cells (AID 1347108).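 Also: series mostly up to about 46 µM; luminescence drop marks cytotoxic hits; nearly all actives have a fitted effect of over 70% in size.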 An outline of the steps: as §1

`CC(=O)SCC(CC(=O)c1ccc(C)cc1)C(=O)O` (centres undefined): the Potency result in assay [1], in assay [2], in assay [3], in assay [4], in assay [5] and in assay [6] was “inactive” each time.
With `CCCCCCCC/C=C/C(=O)O`, the Potency result in assay [1], in assay [2], in assay [3], in assay [4], in assay [5] and in assay [6] was “inactive” in each case.
`C[N+]1(C)[C@@H]2CC(OC(=O)[C@H](CO)c3ccccc3)C[C@H]1[C@@H]1O[C@@H]12` (some centres undefined): the Potency entry in assay [1], in assay [2], in assay [3], in assay [4], in assay [5] and in assay [6] was “inactive” throughout.
As to `COc1ccnc2c1CCCCC2S(=O)c1nc2ccccc2[nH]1` (centres undefined), the Potency result in assay [1], in assay [2], in assay [3], in assay [4], in assay [5] and in assay [6] was “inactive” in each case.
As to `Cc1ccc2c(n1)Oc1ccc(C(C)C(=O)OCC(=O)N(C)C)cc1C2` (centres undefined), the Potency result in assay [1], in assay [2], in assay [3], in assay [4], in assay [5] and in assay [6] was “inactive” each time.
In the case of `O=C(O)Cc1ccc(-c2ccccc2)cc1`, the Potency result in assay [1], in assay [2], in assay [3], in assay [4], in assay [5] and in assay [6] was “inactive” throughout.
On to `Cc1nc2ccccc2n1Cc1ccc(Cl)cc1`, for which the Potency in assay [1] was 3.47 µM (active). Also, the Potency entry in assay [2], in assay [3], in assay [4] and in assay [5] was “inactive” throughout.
For `CO[C@@]1(NC(=O)Cc2cccs2)C(=O)N2C(C(=O)O)=C(COC(N)=O)CS[C@@H]21`, the Potency entry in assay [1], in assay [2], in assay [3], in assay [4], in assay [5] and in assay [6] was “inactive” each time.
With `CC(C)OC(=O)c1cc(C(=O)OC(C)C)cc([N+](=O)[O-])c1`, the Potency entry in assay [1], in assay [2], in assay [3], in assay [4], in assay [5] and in assay [6] was “inactive” in each case.
Consider `Nc1nc2ccc([N+](=O)[O-])cc2s1`, for which the Potency in assay [1] was 25.2 µM (active). The Potency entry in assay [2], in assay [3], in assay [4], in assay [5] and in assay [6] was “inactive” each time.
Regarding `O=C(O)Cc1ccc2c(c1)C(=O)c1ccccc1CO2`, the Potency entry in assay [1], in assay [2], in assay [3], in assay [4], in assay [5] and in assay [6] was “inactive” throughout.
As to `Cc1c(N)c(=O)n(-c2ccccc2)n1C`, the Potency result in assay [1], in assay [2], in assay [3], in assay [4], in assay [5] and in assay [6] was “inactive” throughout.
Regarding `Nc1c(CC(=O)O)cccc1C(=O)c1ccc(Br)cc1`, the Potency entry in assay [1], in assay [2], in assay [3], in assay [4], in assay [5] and in assay [6] was “inactive” throughout.
On to `CCCCCCCCCCCC(=O)[O][Sn]([CH2]CCC)([CH2]CCC)[O]C(=O)CCCCCCCCCCC`, for which the Potency entry in assay [1], in assay [2], in assay [3], in assay [4], in assay [5] and in assay [6] was “inactive” each time.
As to `CC(=O)c1ccc(OCC(=O)N2CCCCC2)cc1`, the Potency entry in assay [1], in assay [2], in assay [3], in assay [4], in assay [5] and in assay [6] was “inactive” each time.
Consider `Cc1ccc(O)c(-n2nc3ccccc3n2)c1`, for which the Potency entry in assay [1], in assay [2], in assay [3], in assay [4], in assay [5] and in assay [6] was “inactive” in each case.
As to `NCCO`, the Potency entry in assay [1], in assay [2], in assay [3], in assay [4], in assay [5] and in assay [6] was “inactive” in each case.
With `O=C(OCc1ccccc1)c1ccccc1`, the Potency entry in assay [1], in assay [2], in assay [3], in assay [4], in assay [5] and in assay [6] was “inactive” each time.
Take `Nc1ccc(C(=O)O)c(O)c1`: the Potency entry in assay [1], in assay [2], in assay [3], in assay [4], in assay [5] and in assay [6] was “inactive” in each case.
Regarding `CN(C)[C@@H]1C(=O)C(C(=O)NCN2CCCC2)=C(O)[C@@]2(O)C(=O)C3=C(O)c4c(O)cccc4[C@@](C)(O)C3C[C@@H]12` (some centres undefined), the Potency entry in assay [1], in assay [2], in assay [3], in assay [4], in assay [5] and in assay [6] was “inactive” in each case.
